Values joined by “and” are separate entries in the source; they are usually repeats but may differ in a detail not shown here. Equal values may be shown once. Results filed as inconclusive are left out. Active and inactive are the calls of the source.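 The calls were made as follows, unless noted: active = compounds that lower survival of HCT116 colon cancer cells in the luminescence readout, no numeric limit stated; inactive = the rest.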
Tests used:
[1] = Wnt pathway potentiators raising nuclear beta-catenin – imaging, WNT3A-conditioned medium, mouse C2C12, NPC library, primary screen (AID 1117326; in the data active = nuclear beta-catenin stimulation mostly above about 4.2%, no sharp cut-off; inactive = mostly below about 10%; also: reference of the scale not given here); conditions: stronger effect = higher value
[2] = stimulators of insulin release from INS-1E, primary screen, cell-based, 5 mM glucose, NPC library (AID 1117329;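 active = compound raises insulin release from rat beta cells at 5 mM glucose, no numeric limit stated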; also: reference of the scale not given here); conditions: rat INS-1E insulin secretion, at 10 µM, stronger effect = higher value
[3] = growth inhibition of GSK3B-pretreated HCT116 cells – cell-based, CellTiter-Glo, 0.2 to 20 µM (AID 1117336;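 active = compounds lowering colon cancer cell viability after pretreatment blocking the GSK3B kinase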); conditions: HCT116 viability after GSK3B inhibitor, at 20 µM, stronger effect = higher value
[4] = inhibition of endothelial tube formation, primary screen, imaging, VEGF stimulated, CD31 staining, tube area, NPC library (AID 1117340;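 active = compound that reduces growth-factor-driven endothelial tube area in a mixed cell culture, no cutoff stated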); conditions: VEGF-stimulated ADSC/ECFC co-culture, at 10 µM, stronger effect = higher value
[5] = GLP1 release stimulators, primary, NCI-H716, NPC library (AID 1117341;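 active = compound raises GLP1 secretion from the human gut endocrine cells, with no numeric limit stated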; also: reference of the scale not given here); conditions: NCI-H716 cells, at 10 µM, stronger effect = higher value
[6] = HCT116 colon cancer cell growth inhibition, primary screen, CellTiter-Glo luminescence, NPC library (AID 1117342); conditions: at 20 µM (top of the series)
[7] = reduced SW480 viability measured with CellTiter-Glo, NPC library, primary (AID 1117343;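 active = compounds that lower viability of the colon cancer cells in the luminescence readout, with no numeric limit stated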); conditions: CellTiter-Glo luminescence; at 20 µM (top of the series) unless noted
[8] = NPC library primary testing for decreased DLD-1 cell viability via CellTiter-Glo (AID 1117346;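 active = compounds that lower survival of DLD-1 colon cancer cells in the luminescence readout, no cutoff given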); conditions: DLD-1 viability, CellTiter-Glo luminescence; at 20 µM (top of the series)
[9] = viability loss in pontine glioma line – cell-based, SU-DIPG-XVII, MIPE5.0, CellTiter-Glo, qHTS, dose response (AID 1347060; cut-off not given, nearly all actives have AC50 up to about 26 µM); conditions: CellTiter-Glo ATP luminescence
[10] = viability loss in pontine glioma line – cell-based, SU-DIPG-XIII, MIPE4.0, CellTiter-Glo, qHTS, dose response (AID 1347061; cut-off not given, nearly all actives have AC50 up to about 37 µM;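 also: cells exposed to compound for 48 hours before readout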); conditions: CellTiter-Glo ATP luminescence
[11] = viability loss in pontine glioma line – cell-based, JHH-DIPG-1, MIPE4.0, CellTiter-Glo, qHTS, dose response (AID 1347062; cut-off not given, nearly all actives have AC50 up to about 27 µM); conditions: JHH-DIPG-1 viability, CellTiter-Glo ATP luminescence
[12] = growth inhibition of DIPG cells – cell-based, MIPE5.0 library, qHTS (AID 1347068; cut-off not given, nearly all actives have IC50 up to about 30 µM); conditions: SU-DIPG-XXV viability
[13] = P. berghei load reduction in hepatocytes – cell-based, HepG2, luciferase luminescence, HepG2 viability, primary screen (AID 624349; in the data active = parasite load remaining mostly below about 12%, no sharp cut-off; inactive = mostly above about 10%;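 also: 100% = mean of DMSO negative control wells on the same plate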); conditions: P. berghei liver stage in HepG2, luciferase luminescence, concentration not given here; parasite load remaining: stronger effect = lower value; viability: measured here: HepG2 viability without parasites
[14] = viability loss with induced miR-34 in A549 – imaging, A549 dox-inducible miR-34, nuclei and caspase counts, primary screen (AID 1347080;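 active = compounds whose cell count with miR-34 switched on is under 0.7 times the count with it off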); conditions: A549 miR-34 inducible, Hoechst nuclei count, 48 h
[15] = MELAS cybrid and Rieske KO viability enhancers – cell-based, MELAS cybrids, Rieske KO mouse fibroblasts, CellTiter-Glo, primary screen (AID 1508586;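 active = mean z-score across replicates of 1.96 or higher in either the MELAS or the Rieske mutant cell line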;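 also: z relative to plate mean and SD of compound and empty wells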); conditions: low glucose
[16] = target: NAD(+) hydrolase SARM1 (Homo sapiens) (UniProt Q6SZW1); assay: blocking NAD cleavage by SARM1 SAM-TIR – cell lysate, NAD-Glo luminescence (AID 1508614;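 active = compound whose remaining NAD level is above about 45 nM, limit read from the data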;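 also: higher remaining NAD means stronger inhibition of SARM1 NADase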); conditions: SAM-TIR HEK293T lysate NADase, at 1 µM, stronger effect = higher value
[17] = galactose survival enhancers in mitochondrial complex I cybrids – cell-based, galactose medium, ATP luminescence, primary screen (AID 1645843;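 active = z-score of at least 1.8 in each of two replicates, scored against plate mean and spread of sample wells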;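 also: positive z means more ATP and so rescue of galactose-driven cybrid death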); conditions: complex I mutant cybrid cells, 72 h, stronger effect = higher value
[18] = test system: Aerobactin synthetase IucA (Klebsiella pneumoniae); assay: inhibition of K. pneumoniae IucA enzyme – biochemical, Tocris library, absorbance (AID 1345561; call rule not given here;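 also: 100% = enzyme without compound and 0% = no enzyme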); conditions: purified IucA enzyme assay, absorbance (OD) read-out; stronger effect = lower value;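 tested at 8 µM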
[19] = stronger effect = lower value, cell number ratio, induced over uninduced
[20] = measured here: relative caspase fold change +Dox/-Dox
[21] = measured here: total cells with miR-34 induction, stronger effect = lower value
[22] = measured here: total cells without miR-34 induction
[23] = MELAS cybrid survival, CellTiter-Glo 48 h, stronger effect = higher value
[24] = Rieske KO mouse fibroblast survival, CellTiter-Glo 72 h

Chain of NAD(+) hydrolase SARM1 (Homo sapiens) (Q6SZW1 whole entry, looked up): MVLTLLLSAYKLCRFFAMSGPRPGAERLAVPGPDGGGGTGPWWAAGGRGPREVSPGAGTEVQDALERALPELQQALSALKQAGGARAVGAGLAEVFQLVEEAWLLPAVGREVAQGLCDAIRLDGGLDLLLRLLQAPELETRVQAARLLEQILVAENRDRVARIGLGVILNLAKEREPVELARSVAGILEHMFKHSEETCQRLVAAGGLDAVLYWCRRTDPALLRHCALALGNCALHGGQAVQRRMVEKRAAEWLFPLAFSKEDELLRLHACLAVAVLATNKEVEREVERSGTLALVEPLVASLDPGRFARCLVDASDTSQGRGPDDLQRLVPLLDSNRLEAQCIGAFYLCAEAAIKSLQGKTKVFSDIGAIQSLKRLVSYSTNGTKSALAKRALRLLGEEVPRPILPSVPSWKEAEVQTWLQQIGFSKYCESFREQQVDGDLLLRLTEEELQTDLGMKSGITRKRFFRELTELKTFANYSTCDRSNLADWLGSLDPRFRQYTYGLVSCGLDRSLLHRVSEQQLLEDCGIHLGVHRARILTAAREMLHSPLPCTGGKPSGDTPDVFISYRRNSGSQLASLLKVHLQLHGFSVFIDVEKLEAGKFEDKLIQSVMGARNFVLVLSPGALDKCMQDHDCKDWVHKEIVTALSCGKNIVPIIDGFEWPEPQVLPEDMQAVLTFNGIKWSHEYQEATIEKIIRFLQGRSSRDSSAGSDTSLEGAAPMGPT

C[C@H]1C[C@H]2[C@@H]3CCC4=CC(=O)C=C[C@]4(C)[C@H]3C(=O)C[C@]2(C)[C@@]1(O)C(=O)CO
inactive: nuclear beta-catenin stimulation ([1]; at 10 µM) 0.1% | insulin secretion stimulation [2] 1.5% | viability decrease [3] 19% | tube area decrease [4] -11% | GLP1 secretion stimulation [5] 0.7% | inhibition of viability [6] -1.9% | viability decrease (inhibition) [7] 0.2% | viability decrease (inhibition) [8] 5.4% | outcome [9] | outcome [10] | outcome [11] | outcome [12]
1.2%: nuclear beta-catenin stimulation ([1]; stimulation, at 2 µM)

O=c1[nH]c(=O)n([C@H]2C[C@H](O)[C@@H](CO)O2)cc1I
0.284 and 0.0835: z-score [15, 24]
inactive: parasite load remaining [13] 42.1% and 24.1% | nuclear beta-catenin stimulation ([1]; at 10 µM) -0.5% | insulin secretion stimulation [2] 0.4% | viability decrease [3] 10.1% | GLP1 secretion stimulation [5] -0.6% | inhibition of viability [6] 11.4% | viability decrease (inhibition) [7] 39.4% | viability decrease (inhibition) [8] 9.4% | outcome [9] | outcome [10] | outcome [11] | outcome [12] | fold change [14, 19] 0.955 and 0.894 | z-score [15, 23] 1.21 and 1.8 | remaining NAD [16] 10 nM | z-score [17] 0.45
53.4% and 72.5%: viability [13]
8510 and 10100: cell count [14, 22]
1.48 and 1.08: fold change [14, 20]
active: tube area decrease [4] 69.4%
8120 and 9040: cell count [14, 21]
0.3%: nuclear beta-catenin stimulation ([1]; stimulation, at 2 µM)

CCCCCOC(=O)Nc1nc(=O)n([C@@H]2O[C@H](C)[C@@H](O)[C@H]2O)cc1F
-1.4%: nuclear beta-catenin stimulation ([1]; stimulation, at 2 µM)
inactive: nuclear beta-catenin stimulation ([1]; at 10 µM) 0.5% | insulin secretion stimulation [2] -0.1% | viability decrease [3] -9.5% | tube area decrease [4] 5.3% | GLP1 secretion stimulation [5] -0.5% | inhibition of viability [6] 0.7% | viability decrease (inhibition) [7] -2% | viability decrease (inhibition) [8] -8.6% | outcome [9] | outcome [10] | outcome [11] | outcome [12] | remaining NAD [16] 10 nM

CN1CCC(Nc2ncc3ncnc(Nc4ccc(F)c(Cl)c4)c3n2)CC1
active: viability decrease [3] 57.4% | inhibition of viability [6] 73.7% | viability decrease (inhibition) [7] 97.8% | viability decrease (inhibition) [8] 78.2%
0.1%: nuclear beta-catenin stimulation ([1]; stimulation, at 2 µM)
0.869: fold change [14, 20]
inactive: nuclear beta-catenin stimulation ([1]; at 10 µM) 11.6% | insulin secretion stimulation [2] 5.85% | tube area decrease [4] -4.5% | GLP1 secretion stimulation [5] 6.3% | remaining activity [18] 123% | fold change [14, 19] 1.35 | z-score [17] -0.455
3140: cell count [14, 21]
2330: cell count [14, 22]

CC(=O)[C@H]1CC[C@H]2[C@@H]3CC=C4C[C@@H](O)CC[C@]4(C)[C@H]3CC[C@]12C
1.6%: nuclear beta-catenin stimulation ([1]; stimulation, at 2 µM)
0.646 and 0.0253: z-score [15, 24]
inactive: parasite load remaining [13] 90.8% and 62.2% and 6.53% | nuclear beta-catenin stimulation ([1]; at 10 µM) 3% | insulin secretion stimulation [2] -2% | viability decrease [3] 7.55% | tube area decrease [4] 8.7% | GLP1 secretion stimulation [5] 1.9% | inhibition of viability [6] -2.4% | viability decrease (inhibition) [8] 18.9% | outcome [9] | outcome [10] | outcome [11] | outcome [12] | fold change [14, 19] 0.857 and 0.834 | z-score [15, 23] 0.44 and 0.49 | remaining NAD [16] 10 nM | z-score [17] -1.23
1.38 and 1.19: fold change [14, 20]
110% and 79.4% and 65.5%: viability [13]
active: viability decrease (inhibition) [7] 82%
8970 and 9160: cell count [14, 21]
10500 and 11000: cell count [14, 22]

Source: PubChem BioAssay
